Inconclusive results are not listed. Active and inactive are the calls of the source. Unless noted, how the calls were made is not given here.
Experiments:
[1] = qHTS profiling of the MIPE4 collection as inhibitors of Plasmodium falciparum (3D7) proliferation (AID 743344);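 further: scaled between DMSO vehicle wells and 0.29 µM artemisinin as full inhibition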; conditions: P. falciparum 3D7 in erythrocytes, SYBR Green DNA fluorescence, 72 h; at 28.5 µM unless noted
Method in brief: (§1)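 Erythrocytes infected with P. falciparum (0.3% parasitemia, 2.5% hematocrit) incubated with compounds 72 h at 37 C, 5% CO2. Lysis with saponin/Triton buffer containing SYBR Green I, overnight at room temperature in the dark; DNA fluorescence (485/535 nm) normalised to 0.29 uM artemisinin and DMSO.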

[2] = qHTS profiling of the MIPE4 collection as inhibitors of Plasmodium falciparum (DD2) proliferation (AID 743345); conditions: P. falciparum Dd2 in erythrocytes, SYBR Green DNA, 72 h; at 28.5 µM unless noted
Method in brief: as §1

[3] = qHTS profiling of the MIPE4 collection as inhibitors of Plasmodium falciparum (DD2) proliferation (Rep 2) (AID 743346); conditions: P. falciparum Dd2 in erythrocytes, SYBR Green DNA, 72 h; at 28.5 µM unless noted
Method in brief: as §1

[4] = High-throughput drug toxicity screening in the BPDCN cell line Gen2.2 (AID 1224824); conditions: Gen2.2 BPDCN cells; at 45.8 µM (top of the series) unless noted;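 further: cells exposed to compounds for 48 h before reading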
Method in brief: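 Seed 500 exponentially growing Gen2.2 cells/well; add compounds by pin tool; incubate 48 h, 37 °C, 5% CO2; add CellTiter-Glo, 15 min RT; read luminescence. % activity vs DMSO (100%) and bortezomib (0%).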

[5] = High-throughput drug toxicity screening in the BPDCN cell line Cal-1 (AID 1224825); conditions: Cal-1 BPDCN cell viability, qHTS; at 45.8 µM (top of the series) unless noted
Method in brief: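 500 Cal-1 cells/well, RPMI + glutamine + 10% FBS (phenol red-free); cpd added by pin tool; 48 h, 37C, 5% CO2; CTG 15 min RT, lumi read. Normalised: DMSO 100%, bortezomib 9.2 uM 0%.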

[6] = qHTS assay for measurement of the activity of small molecule inhibitors on Zika virus induced Caspase-3 activity in human iPSC derived neural progenitor cells (hNPCs) (AID 1224857; active means well fitted inhibition curve with a large enough effect; further: nearly all actives have a fitted effect of over 65% in size; further: potency means the concentration at half of the fitted maximal effect)
Method in brief: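 Pretreat hNPCs with compound 1 h; infect ZIKV 2 FFU/cell; 6 h 37 C, 5% CO2; Caspase-Glo 3/7, 30 min RT; luminescence; normalize to no-virus and virus-only wells.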

[7] = qHTS assay for measurement of the activity of small molecule inhibitors on Zika virus induced Caspase-3 activity in human astrocytoma cells (AID 1224859; active means well fitted inhibition curve with a large enough effect;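 further: plate controls were ZIKV-infected untreated cells for no effect and uninfected cells for full effect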)
Method in brief: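 Human SNB-19 astrocytoma cells in RPMI 1640 with 10% FBS receive compound one hour ahead of Zika virus at 2 FFU/cell. After 6 h infection, caspase-3/7 activity is detected by Caspase-Glo luminescence.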

[8] = qHTS profiling of the MIPE4 collection as inhibitors of Plasmodium falciparum (HB3) proliferation (AID 743347);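 further: plate controls were DMSO vehicle wells for no effect and artemisinin wells for full effect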; conditions: P. falciparum HB3 in erythrocytes, SYBR Green DNA, 72 h; at 28.5 µM unless noted
Method in brief: as §1

SMILES	parasite growth, % of DMSO control [1]	parasite growth remaining, % of DMSO control (lower = more inhibition) [2]	parasite growth, % of control (lower = inhibition) [3]	cell viability, % of control (lower = more cytotoxic) [4]	viability (% of control) [5]	Potency [6]	Potency [7]	growth, % of control [8]
Clc1ccc(C2(c3ccc(-c4cn[nH]c4)cc3)CCNCC2)cc1	4.5%	9.74%	12.8%	16.8%	10.8%	inactive	inactive	
CN[C@@H]1CN(c2ccc3c(=O)c(C(=O)O)cn(-c4nccs4)c3n2)C[C@@H]1OC	9.37% [at 9.64 µM]	7.58% [at 9.64 µM]	8.12% [at 9.64 µM]	7.46% [at 23.2 µM]	3.44% [at 23.2 µM]	inactive	inactive	8.57% [at 9.64 µM]
CN1CCN(c2cccc(Nc3nc4c(-c5ccc(S(C)(=O)=O)cc5)cccn4n3)c2)CC1	11.4%	11.3%	11.4%	83%	50.9%	inactive	inactive	10.2%
CN(C)CCOc1cc(-c2cn[nH]c2)ccc1NC(=O)C1COc2ccccc2O1 (stereo not drawn)	29.9%	61.4%	32.4%	73.4%	34.9%	inactive	inactive	38.6%
CON(C)C(=O)N1N=C(c2cc(F)ccc2F)S[C@]1(CCCN)c1ccccc1	13.1%	10.1%	18.3%	16.8%	7.01%	inactive	inactive	8.3%
Cc1nc2c([nH]1)CCN(C(=O)c1ccc(NC(=O)c3ccccc3-c3ccccc3)cc1)c1ccccc1-2	5.23%	8.18%	13.3%	48.7%	55.1%	inactive	inactive	
CN(C(Cc1ccc(OS(=O)(=O)c2cccc3cnccc23)cc1)C(=O)N1CCN(c2ccccc2)CC1)S(=O)(=O)c1cccc2cnccc12 (stereo not drawn)	6.17%	7.38%	10.8%	116%	85.3%	inactive	inactive	
O=[N+]([O-])c1ccc(Nc2ccccc2-c2ccccc2)c2nonc12	33.4%	83.4%	46.7%	145%	88.7%	inactive	inactive	75.1%
COc1ccc2c(c1)c(C1=C(c3c[nH]c4ccccc34)C(=O)NC1=O)cn2CCCN(C)C	5.52%	8.71%	12.5%	8.51%	8.47%	inactive	inactive	5.22%
Cc1cnc(-c2cc(N3CCN(C(=O)CCS(C)(=O)=O)CC3)ncc2Cl)c(C)c1	58.6%	93.9%	110%	120%	64.7%	inactive	inactive	76.4%
CN1N=C(N)c2cn([C@@H]3O[C@H](COP(=O)(O)O)[C@@H](O)[C@@H]3O)c3ncnc1c23	82.4%	100%	67.6%	199%	76.2%	inactive	inactive	98.6%
O=C(O)C1=NC(C(=O)O)CC(C=CN2c3cc(O)c(OC4OC(CO)C(O)C(O)C4O)cc3CC2C(=O)O)=C1 (stereo not drawn)	93%	104%	76.3%	267%	136%	inactive	inactive	
Cc1ccc2c(c1)C(=O)[C@]1(O)CCN(c3ccccc3)C1=N2	70.4%	90.7%	89.8%	91%	34.3%	inactive	inactive	76.8%
COc1ccc(-c2oc3c(CC=C(C)C)c(O)cc(O)c3c(=O)c2O)cc1	4.59%	9.79%	11.9%	188%	45.1%	inactive	inactive	4.42%
CC(C)=CCCC(C)=CCCC(C)=CCCC(C)=CCCC(C)=CCCC(C)=CCCC(C)=CCCC(C)=CCCC(C)=CCO	95.7%	17.5%	99.4%	132%	121%	inactive	inactive	100%
CN(C)CCOc1ccc(-c2nc(-c3ccc4c(c3)CCC4=NO)c(-c3ccncc3)[nH]2)cc1	4.92%	6.01%	6.72%	7.29%	36.1%	inactive	inactive	2.95%
CN(C)c1ccccc1CN1CCCN(Cc2ccccc2N(C)C)C1c1ccncc1	17.2%	9.84%	11.1%	13.5%	29.7%	inactive	inactive	12.9%
C=C1c2cccc(O)c2C(O)=C2C(=O)[C@@]3(O)C(O)=C(C(N)=O)C(=O)[C@@H](N(C)C)[C@@H]3[C@@H](O)[C@H]12	23.7%	36.4%	24.1%	88.8%	94.6%	inactive	inactive	15.6%
N#Cc1ccc(Oc2ccc3c(c2)COB3O)cc1	35.7%	91.9%	38.3%	210%	98.9%	inactive	inactive	
CNC1CCC(N(Cc2cccc(-c3ccncc3)c2)C(=O)c2sc3ccccc3c2Cl)CC1 (stereo not drawn)	4.86%	7.31%	9.91%	3.76%	1.63%	inactive	inactive	6.96%
CCOC(=O)N1c2ccc(C(F)(F)F)cc2[C@@H](N(Cc2cc(C(F)(F)F)cc(C(F)(F)F)c2)C(=O)OC)C[C@H]1CC	6.27%	7.82%	14.4%	115%	91.9%	inactive	inactive	3.55%
O=C(c1ccc(C=Cc2n[nH]c3ccccc23)cc1)N1CCNCC1	22.1%	31.2%	22.9%	57.2%	18%	inactive	inactive	

SMILES	parasite growth, % of DMSO control [1]	parasite growth remaining, % of DMSO control (lower = more inhibition) [2]	parasite growth, % of control (lower = inhibition) [3]	cell viability, % of control (lower = more cytotoxic) [4]	viability (% of control) [5]	Potency [6]	Potency [7]	growth, % of control [8]
COc1cc2c(cc1OC)[C@@H]1Cc3ccc(OC)c(OC)c3CN1CC2	25.7%	36.6%	26.7%	132%	20.2%	inactive	inactive	11.1%
O=c1[nH]c(=O)n([C@H]2C[C@@H](O)[C@@H](CO)O2)cc1I	85%	39.2%	77.7%	138%	87.5%	inactive	inactive	62.7%
CN1CCC[C@H]1CCO[C@](C)(c1ccccc1)c1ccc(Cl)cc1	12.4%	13.4%	23.9%	77.3%	50.8%	inactive	inactive	10.3%
COc1cc(Nc2nc3ccccc3nc2NS(=O)(=O)c2ccc(NC(=O)c3ccc(C)c(OC)c3)cc2)cc(OC)c1	42%	40.5%	32.8%	32.5%	78.5%	inactive	inactive	17.6%
Fc1ccc(CNc2ncnc3ccc(F)cc23)cc1	300%	90.6%	117%	91.2%	93.2%	inactive	inactive	630%
O=C(Nc1ccccc1)Nc1ccc(-c2ccc(C(=O)[C@H]3CCC[C@H]3C(=O)O)cc2)cc1	29%	78.7%	32%	28.8%	107%	inactive	inactive	51.7%
CN1CCc2c(n(Cc3ccc(C(=O)NO)cc3)c3ccccc23)C1	5.97%	11.6%	9.26%	17.7%	3.16%	inactive	inactive	4.11%
COc1cc2ncnc(Nc3cc(Br)c(O)c(Br)c3)c2cc1OC	10.7%	54.4%	43.2%	15.7%	11%	inactive	inactive	5.25%
CCN1CCN(c2ccc(Nc3cc(N(C)C(=O)Nc4c(Cl)c(OC)cc(OC)c4Cl)ncn3)cc2)CC1	4.57%	5.88%	8.62%	147%	90.9%	inactive	inactive	2.41%
Cc1cc(OCCCS(C)(=O)=O)cc(C)c1-c1cccc(COc2ccc3c(c2)OC[C@H]3CC(=O)O)c1	52.2%	34.3%	61.9%	168%	91.1%	inactive	inactive	90.9%
CC(C)N(CCCNC(=O)Nc1ccc(C(C)(C)C)cc1)C[C@H]1O[C@@H](n2cc(Br)c3c(N)ncnc32)[C@H](O)[C@H]1O	5.02%	7.13%	9.5%	116%	61.2%	inactive	inactive	7.54%
Cn1c(=O)c(Oc2ccc(F)cc2F)cc2cnc(NC3CCOCC3)nc21	25.1%	86.4%	48.3%	178%	93.3%	inactive	inactive	35.7%
COc1cc2nccc(Oc3ccc(NC(=O)Nc4ccc(F)cc4F)c(F)c3)c2cc1OC	17.2%	36.3%	46.4%	205%	86.2%	inactive	inactive	9.7%
C[C@@]1(c2cc(-c3cncnc3)c(F)cc2F)CCSC(N)=N1	28.5%	44.7%	28.2%	9.95%	13.1%	inactive	inactive	14%
CN(CC=CC#CC(C)(C)C)Cc1cccc2ccccc12	15%	79.2%	14.9%	194%	115%	inactive	inactive	14.6%
CC1(C)CC(=O)c2c(C(F)(F)F)nn(-c3ccc(C(N)=O)c(NC4CCC(O)CC4)c3)c2C1 (stereo not drawn)	5.39%	8.63%	13%	8.13%	13.5%	inactive	inactive	3.53%
CN1CC(=O)N2C(Cc3c([nH]c4ccccc34)[C@H]2c2ccc3c(c2)OCO3)C1=O (stereo partly drawn)	14%	17.5%	23.9%	110%	85.7%	3.72 µM (active)	inactive	11.5%
C[C@@]1(C(=O)Nc2ccc(F)nc2)CCCN1c1nc(Nc2cc(C3CC3)[nH]n2)c2cccn2n1	10.3%	14.6%	23.8%	131%	17.3%	inactive	inactive	4.94%
CC[C@@H]([C@H](C)O)n1ncn(-c2ccc(N3CCN(c4ccc(OCC5CO[C@@](Cn6cncn6)(c6ccc(F)cc6F)C5)cc4)CC3)cc2)c1=O (stereo partly drawn)	6.37%	9.01%	20.2%	169%	108%	inactive	inactive	5.52%
O=C1C(c2c(O)[nH]c3ccccc23)=Nc2ccccc21	90.1%	86.5%	73.7%	52.3%	68.6%	inactive	inactive	98.4%
COc1ccc2ccc(=O)oc2c1CC=C(C)C	94.2%	15.6%	73.4%	124%	97.4%	inactive	inactive	80.3%

Reference: PubChem BioAssay (NCATS)
